Assays:
Test in all cases: log2 ratio of Biotin-Ahx-Ub-VS probe labelling (fragment/DMSO); higher = less target engagement (more negative = stronger competition), active = hit call of the paper (q ≤ 0.05, log2 ratio ≤ -1)
Details in all cases: compound concentration: 200 uM; treatment time: 3 h
OTUD6B = biological target: T1, OTUD6B (UniProt Q8N6M0)
T1 sequence (whole entry): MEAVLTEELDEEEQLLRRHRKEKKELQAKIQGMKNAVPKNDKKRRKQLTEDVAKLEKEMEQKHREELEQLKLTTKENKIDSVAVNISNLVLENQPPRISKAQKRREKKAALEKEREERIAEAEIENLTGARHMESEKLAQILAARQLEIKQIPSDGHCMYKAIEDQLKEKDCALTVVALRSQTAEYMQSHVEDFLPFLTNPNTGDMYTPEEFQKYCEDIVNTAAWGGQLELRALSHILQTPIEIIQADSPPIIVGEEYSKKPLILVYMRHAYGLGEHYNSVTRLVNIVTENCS
Summary of the method: (§1)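 In triplicate, 495 µg of HEK293T lysate per sample was incubated with fragment at 200 µM or vehicle for 3 h. Biotin-Ahx-Ub-VS was then added to 0.5 µM final for 1 h, and labelled DUBs were captured with NeutrAvidin, digested with LysC and trypsin, and measured by diaPASEF LC-MS/MS. Data are average log2 fragment/vehicle ratios by unpaired t-test from global-median-normalised Spectronaut label-free quantities, restricted to proteins with ≥2 unique peptides.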

OTUD7B = biological target: T2, OTUD7B (UniProt Q6GQQ9)
T2 sequence (whole entry): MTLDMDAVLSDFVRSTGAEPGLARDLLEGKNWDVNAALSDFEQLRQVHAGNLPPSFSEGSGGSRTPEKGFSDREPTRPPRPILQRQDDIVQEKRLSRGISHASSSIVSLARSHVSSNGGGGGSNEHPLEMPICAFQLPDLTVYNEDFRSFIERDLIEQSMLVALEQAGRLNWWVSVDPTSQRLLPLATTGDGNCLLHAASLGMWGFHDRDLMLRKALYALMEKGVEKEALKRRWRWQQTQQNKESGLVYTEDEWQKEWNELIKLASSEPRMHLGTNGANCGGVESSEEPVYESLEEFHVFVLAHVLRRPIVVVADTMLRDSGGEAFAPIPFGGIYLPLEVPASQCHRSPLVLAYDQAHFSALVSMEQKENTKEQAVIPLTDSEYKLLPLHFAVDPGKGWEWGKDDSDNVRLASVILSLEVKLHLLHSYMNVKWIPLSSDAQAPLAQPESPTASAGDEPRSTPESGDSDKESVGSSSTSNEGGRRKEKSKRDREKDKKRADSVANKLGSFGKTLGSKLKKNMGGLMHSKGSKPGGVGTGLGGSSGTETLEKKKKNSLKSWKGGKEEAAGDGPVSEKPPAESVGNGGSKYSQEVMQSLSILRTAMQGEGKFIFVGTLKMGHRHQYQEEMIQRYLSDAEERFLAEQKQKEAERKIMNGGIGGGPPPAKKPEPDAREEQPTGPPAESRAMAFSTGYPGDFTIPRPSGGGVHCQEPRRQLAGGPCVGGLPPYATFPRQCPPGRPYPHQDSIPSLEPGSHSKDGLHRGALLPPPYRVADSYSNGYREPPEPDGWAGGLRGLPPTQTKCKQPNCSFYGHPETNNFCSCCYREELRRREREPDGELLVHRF
Summary of the method: as §1

PRPF8 = PRPF8 (UniProt Q6P2Q9)
Summary of the method: as §1

PSMD7 = biological target: T3, PSMD7 (UniProt P51665)
T3 sequence (whole entry): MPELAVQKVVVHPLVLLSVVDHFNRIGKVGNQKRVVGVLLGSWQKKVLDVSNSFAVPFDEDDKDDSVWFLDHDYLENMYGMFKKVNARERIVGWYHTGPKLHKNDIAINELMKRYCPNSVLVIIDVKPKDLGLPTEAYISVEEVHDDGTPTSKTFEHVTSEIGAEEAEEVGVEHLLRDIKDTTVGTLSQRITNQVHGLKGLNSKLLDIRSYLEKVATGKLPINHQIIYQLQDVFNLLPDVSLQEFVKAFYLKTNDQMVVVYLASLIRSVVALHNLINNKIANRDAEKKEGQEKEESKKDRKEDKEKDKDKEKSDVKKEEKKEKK
Summary of the method: as §1

UCHL1 = UCHL1 (UniProt P09936)
Sequence of UCHL1 (P09936 whole entry, looked up): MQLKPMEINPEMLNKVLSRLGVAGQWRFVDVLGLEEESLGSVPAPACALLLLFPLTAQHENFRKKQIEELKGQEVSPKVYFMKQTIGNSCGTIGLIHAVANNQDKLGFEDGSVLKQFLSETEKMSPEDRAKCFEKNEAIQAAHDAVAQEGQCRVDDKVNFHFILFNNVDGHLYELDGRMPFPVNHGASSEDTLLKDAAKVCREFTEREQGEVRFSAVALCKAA
Summary of the method: as §1

UCHL3 = biological target: T4, UCHL3 (UniProt P15374)
T4 sequence (whole entry): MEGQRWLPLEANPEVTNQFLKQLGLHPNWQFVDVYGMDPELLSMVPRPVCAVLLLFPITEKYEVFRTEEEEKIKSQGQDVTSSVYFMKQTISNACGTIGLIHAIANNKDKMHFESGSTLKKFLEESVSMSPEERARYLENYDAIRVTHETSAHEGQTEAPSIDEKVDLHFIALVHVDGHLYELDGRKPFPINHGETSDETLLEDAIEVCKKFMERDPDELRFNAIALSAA
Summary of the method: as §1

UCHL5 = biological target: T5, UCHL5 (UniProt Q9Y5K5)
T5 sequence (whole entry): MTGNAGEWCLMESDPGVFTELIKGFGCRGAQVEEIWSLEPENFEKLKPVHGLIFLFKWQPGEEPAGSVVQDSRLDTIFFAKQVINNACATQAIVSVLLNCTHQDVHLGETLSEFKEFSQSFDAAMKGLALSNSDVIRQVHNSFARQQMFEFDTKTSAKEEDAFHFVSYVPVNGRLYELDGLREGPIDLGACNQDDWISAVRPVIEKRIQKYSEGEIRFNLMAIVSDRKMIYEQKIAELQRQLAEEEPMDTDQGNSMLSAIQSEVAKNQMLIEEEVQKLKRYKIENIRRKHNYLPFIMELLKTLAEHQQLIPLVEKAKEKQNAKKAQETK
Summary of the method: as §1

USP10 = USP10 (UniProt Q14694)
Sequence of USP10 (Q14694 whole entry): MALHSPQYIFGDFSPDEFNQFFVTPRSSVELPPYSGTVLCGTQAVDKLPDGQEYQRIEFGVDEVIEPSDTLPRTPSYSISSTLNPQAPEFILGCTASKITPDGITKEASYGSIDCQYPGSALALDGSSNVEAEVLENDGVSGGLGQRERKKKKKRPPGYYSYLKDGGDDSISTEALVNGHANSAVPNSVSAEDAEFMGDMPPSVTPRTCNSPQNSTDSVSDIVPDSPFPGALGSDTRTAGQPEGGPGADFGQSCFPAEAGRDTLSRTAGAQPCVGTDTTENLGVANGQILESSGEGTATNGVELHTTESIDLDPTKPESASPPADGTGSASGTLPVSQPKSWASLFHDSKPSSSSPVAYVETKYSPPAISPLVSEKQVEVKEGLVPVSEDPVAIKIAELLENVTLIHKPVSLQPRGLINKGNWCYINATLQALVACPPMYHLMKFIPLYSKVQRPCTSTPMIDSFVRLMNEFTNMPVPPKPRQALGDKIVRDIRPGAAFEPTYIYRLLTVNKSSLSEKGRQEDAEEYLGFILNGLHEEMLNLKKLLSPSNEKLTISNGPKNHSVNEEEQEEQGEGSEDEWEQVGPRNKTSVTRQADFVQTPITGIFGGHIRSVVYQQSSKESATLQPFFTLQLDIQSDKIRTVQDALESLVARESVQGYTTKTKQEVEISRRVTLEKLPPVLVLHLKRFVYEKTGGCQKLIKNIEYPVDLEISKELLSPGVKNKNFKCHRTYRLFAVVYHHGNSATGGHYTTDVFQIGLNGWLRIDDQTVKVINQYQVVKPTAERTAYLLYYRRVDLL
Summary of the method: as §1

USP15 = biological target: T6, USP15 (UniProt Q9Y4E8)
T6 sequence (whole entry): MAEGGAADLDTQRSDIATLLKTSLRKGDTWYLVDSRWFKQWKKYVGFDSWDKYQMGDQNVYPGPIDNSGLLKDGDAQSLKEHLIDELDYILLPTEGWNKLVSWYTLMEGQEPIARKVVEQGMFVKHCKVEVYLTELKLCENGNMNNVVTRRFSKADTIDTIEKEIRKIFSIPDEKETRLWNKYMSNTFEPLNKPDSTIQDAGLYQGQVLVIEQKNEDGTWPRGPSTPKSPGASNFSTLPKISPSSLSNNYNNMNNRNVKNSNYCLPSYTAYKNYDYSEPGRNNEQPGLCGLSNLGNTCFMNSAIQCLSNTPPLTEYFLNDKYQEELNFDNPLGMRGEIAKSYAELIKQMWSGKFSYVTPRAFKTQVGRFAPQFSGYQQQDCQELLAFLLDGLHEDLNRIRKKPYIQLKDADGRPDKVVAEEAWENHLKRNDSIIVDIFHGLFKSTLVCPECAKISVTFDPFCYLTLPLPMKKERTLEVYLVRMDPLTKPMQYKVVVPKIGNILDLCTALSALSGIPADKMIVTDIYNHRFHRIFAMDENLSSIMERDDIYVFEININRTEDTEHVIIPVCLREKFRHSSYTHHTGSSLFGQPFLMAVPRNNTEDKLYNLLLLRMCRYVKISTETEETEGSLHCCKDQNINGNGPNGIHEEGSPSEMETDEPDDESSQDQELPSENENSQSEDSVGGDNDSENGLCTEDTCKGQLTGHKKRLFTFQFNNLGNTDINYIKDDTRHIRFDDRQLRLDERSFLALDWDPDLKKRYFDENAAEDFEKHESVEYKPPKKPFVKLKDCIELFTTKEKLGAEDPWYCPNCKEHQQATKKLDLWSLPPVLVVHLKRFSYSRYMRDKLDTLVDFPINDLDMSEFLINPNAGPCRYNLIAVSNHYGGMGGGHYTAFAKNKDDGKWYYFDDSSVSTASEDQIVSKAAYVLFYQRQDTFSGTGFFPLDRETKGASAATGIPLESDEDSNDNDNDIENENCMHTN
Summary of the method: as §1

USP16 = USP16 (UniProt Q9Y5T5)
Sequence of USP16 (Q9Y5T5 whole entry, looked up): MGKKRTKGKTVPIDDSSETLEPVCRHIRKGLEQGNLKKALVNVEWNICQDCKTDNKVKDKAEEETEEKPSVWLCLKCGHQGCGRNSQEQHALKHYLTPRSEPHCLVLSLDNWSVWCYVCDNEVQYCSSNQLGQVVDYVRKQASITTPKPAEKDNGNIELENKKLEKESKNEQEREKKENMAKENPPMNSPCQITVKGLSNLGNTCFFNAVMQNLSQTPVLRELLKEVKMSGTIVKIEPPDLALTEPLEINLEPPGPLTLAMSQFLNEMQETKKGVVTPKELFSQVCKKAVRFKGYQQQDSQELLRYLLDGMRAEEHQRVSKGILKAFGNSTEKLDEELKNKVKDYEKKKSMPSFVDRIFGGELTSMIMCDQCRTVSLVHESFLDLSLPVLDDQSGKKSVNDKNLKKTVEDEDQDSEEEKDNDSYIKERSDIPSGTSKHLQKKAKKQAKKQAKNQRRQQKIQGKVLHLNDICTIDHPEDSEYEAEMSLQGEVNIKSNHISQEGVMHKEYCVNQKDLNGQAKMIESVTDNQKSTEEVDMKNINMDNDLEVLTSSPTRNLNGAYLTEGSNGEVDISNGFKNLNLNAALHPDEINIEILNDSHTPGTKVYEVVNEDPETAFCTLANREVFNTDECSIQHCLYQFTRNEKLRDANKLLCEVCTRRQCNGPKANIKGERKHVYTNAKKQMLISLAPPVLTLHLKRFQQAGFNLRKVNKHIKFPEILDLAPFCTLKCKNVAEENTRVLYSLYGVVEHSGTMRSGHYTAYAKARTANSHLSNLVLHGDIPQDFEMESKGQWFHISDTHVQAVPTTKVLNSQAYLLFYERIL
Summary of the method: as §1

Measured: log2 ratio of Biotin-Ahx-Ub-VS probe labelling

Cl.Cn1nc2c(c1CNC(=O)CCl)CCCC2
inactive: OTUD6B -0.361 | PRPF8 -0.184 | PSMD7 -0.299 | UCHL3 0.314 | UCHL5 -0.368 | USP10 -0.24 | USP15 -0.224 | USP16 -0.4
active: OTUD7B -1.04 | UCHL1 -1.7

From the supplement of paper PMC11732987, “Enantioselective OTUD7B fragment discovery through chemoproteomics screening and high-throughput optimisation” (Communications Chemistry, 2025)
